# Hits are enriched below; roughly 2.2% of the tested compounds scored in any of these assays.
# LGR2 inh: blocks bursicon-induced cAMP signaling via Drosophila LGR2; HEK293 LGR2, CRE-luciferase, bursicon-stimulated, 4 h; inhibition, % at 9.99 µM; 0.35% of 380,000 active; AID 720647;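 active = drop in luminescence signal, shown as inhibition above about 50% in the replicate tests, limit read from the data, passing the limit was not always enough; inconclusive = probably only some replicates passing the limit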;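 also: agonist challenge used bursicon conditioned medium at about half maximal strength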
# MITF TRPM1 inh: inhibitors of MITF-driven TRPM1 promoter in melanoma cells; SK-MEL-5 TRPM1 promoter luciferase, 24 h; inhibition, % at 12.5 µM; 0.83% of 330,000 active;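 active = mean inhibition across replicates of 60% or more, whatever share of single replicates reaches that level; inconclusive = some that reach 60%, reason not given; inactive = mean inhibition across replicates below 60%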
# LMP1 NFkB inh: reduces LMP1-driven NF-kappaB luciferase signal | LMP1-induced NF-kappaB luciferase reporter cells, luminescence | inhibition, % at 12.5 µM | 0.69% of 350,000 active; in the data active = inhibition above about 41%; inconclusive = no clear call, values can overlap the other calls;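 also: 0% = neutral control wells and 100% = reference inhibitor control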
# Shn3 3UTR inh: reduces Shn3 3'UTR luciferase signal in osteoblasts | 0.52% of 360,000 active | inhibition, % at 12.5 µM | Clone20 osteoblast Shn3 3'UTR firefly luciferase, 24 h;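 active = mean inhibition of at least 75% with every replicate also reaching 75%; inconclusive = mean inhibition at least 75% but some replicate below; inactive = mean inhibition below 75%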;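 also: 0% = median of neutral control wells and 100% = pilot-screen positive control compound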
# PAX8 reporter: lowers PAX8-driven luciferase in RMG-I cells; RMG-I TPO-luciferase reporter, SteadyGlo, 24 h; inhibition, % at 12.6 µM; 1.2% of 360,000 active;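 active = mean replicate inhibition at least 60% with every replicate also reaching 60%; inconclusive = only one of the two criteria is met; inactive = mean below 60% and not all replicates reaching 60%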;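 also: luciferase light reporting Pax8 driven TPO promoter activity; plate controls were median of neutral control wells for no effect and mitoxantrone controls for full effect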
# EWS-Fli block: EWS/Fli transcriptional activity inhibition; A673 NR0B1-luciferase reporter, viability-normalised; inhibition, % at 12.6 µM; 0.67% of 350,000 active;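 active = mean inhibition of at least 50% after viability correction, with every replicate also passing that limit; inconclusive = mean reaches 50% but only one of two replicates passes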;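 also: firefly luciferase signal divided by Alamar Blue viability fluorescence both relative to DMSO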
# DNA binder FP: binds DNA displacing acridine orange. AC35, µM (titrated, usually from 68 µM), without a hit: at the highest dose activity change, negative = DNA binding. salmon sperm DNA acridine orange fluorescence polarization. 2% of 640 active. shares compounds with EWS-Fli block. AID 720586;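 active = fitted curve reaches a 35% signal fall AC35 below twice the sample's top valid tested dose, actives reach about 48 µM in these data; inactive = the rest, including activity in the rising direction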;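 also: lower polarization ratio signals compound binding to DNA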
# * = called active by the depositor; ? = inconclusive; . = not tested or not shown; ! = not confirmed by another sample.
SMILES,LGR2 inh,MITF TRPM1 inh,LMP1 NFkB inh,Shn3 3UTR inh,PAX8 reporter,EWS-Fli block,DNA binder FP
CCOc1ccc(-c2noc(CCC(=O)O)n2)cc1,-15.5,68.0*,-1.1,59.3,-21.5,53.8*,-5.4%
C[C@@H]1CN([C@H](C)CO)C(=O)c2cc(NC(=O)Nc3ccc(C(F)(F)F)cc3)ccc2O[C@@H]1CN(C)C(=O)Nc1ccc2c(c1)OCO2,28.5,.,.,.,.,-1.4,.
CCCNC(=O)Nc1ccc2c(c1)C(=O)N(C)C[C@@H](OC)[C@H](C)CN(C(=O)C1CCC1)[C@@H](C)CO2,-19.1,.,.,.,-12.9,-1.3,.
COc1ccc(/C=N/Nc2ccc(C(=O)O)cc2)cc1Br,79.7*,41.7,35.7,31.2,43.7,69.0*,-7.4%
CCC(=O)N[C@@H]1CC[C@@H](CC(=O)NCc2ccc(OC)cc2)O[C@@H]1CO,13.6,.,.,.,-0.9,5.9,.
O=S(=O)(N[C@H]1CC[C@@H](CCn2cc(C3(O)CCCC3)nn2)O[C@@H]1CO)c1ccc(F)cc1,7.9,.,.,.,-3.2,-3.3,.
Cc1cc(-c2ccc(S(=O)(=O)N(C)c3ccc(C)c(C)c3)s2)on1,18.2,28.8,-2.7,-12.6,15.4,.,.
COc1cccc(OC)c1C(=O)Nc1cc(C)nn1-c1nc2ccccc2[nH]1,6.0,7.1,17.6,-7.6,14.7,58.5*,2.3%
CCCN1C[C@H](C)[C@@H](OC)CN(C)C(=O)c2cc(NS(C)(=O)=O)ccc2OC[C@H]1C,8.1,.,.,.,5.6,-0.7,.
FC(F)Oc1ccc(-n2cc(-c3ccccc3)[n+]3c2CCCCC3)cc1,-4.7,9.9,-2.6,71.5,27.1,13.9,.
COC(=O)c1cc(=O)n(CCc2ccc(OC)cc2)c(=Nc2ccc(F)c(Cl)c2)s1,0.3,10.7,-13.4,8.7,1.5,25.4,.
C[C@@H]1CN([C@H](C)CO)S(=O)(=O)c2ccc(C#CC3CC3)cc2O[C@H]1CN(C)Cc1cncnc1,0.8,.,.,.,.,14.4,.
Nc1nc(N)c2c(ccc3c2ccn3Cc2cccc([N+](=O)[O-])c2)n1,3.5,.,.,75.6,117.0*,39.5,.
C[C@@H]1CN([C@@H](C)CO)C(=O)c2cc(NC(=O)CCCN(C)C)ccc2O[C@H]1CN(C)S(=O)(=O)c1ccc(F)cc1,14.4,.,.,.,-30.9,-11.3,.
O=C(c1nnsc1S(=O)c1ccc(Cl)cc1)N1CCOCC1 (configuration not stated),.,87.7*,23.5,94.2*,111.9*,77.9*,-9.7%
CCN1C(=O)S/C(=C/c2ccsc2)C1=O,.,-42.1,-2.5,-21.1,-21.9,.,.
CNC(=O)C[C@@H]1CC[C@H]2[C@@H](COc3ccc(NC(=O)C4CC4)cc3C(=O)N2C)O1,7.0,.,.,.,-2.2,-7.5,.
Cc1ccsc1/C=N/Nc1cccc(C(=O)O)c1,87.6*,95.7*,66.2*,75.6,90.5*,66.3*,-7.9%
C[C@@H]1CN([C@@H](C)CO)C(=O)c2cccc(NS(=O)(=O)c3ccccc3)c2O[C@@H]1CN(C)Cc1ccc(C(=O)Nc2ccccc2N)cc1,-0.3,.,.,.,36.8,51.8*,0.1%
C[C@H]1O[C@@H](O[C@H]2[C@@H](O)C[C@H](O[C@H]3[C@@H](O)C[C@H](O[C@H]4CC[C@@]5(C)[C@H](CC[C@@H]6[C@@H]5C[C@@H](O)[C@]5(C)[C@@H](C7=CC(=O)OC7)CC[C@]65O)C4)O[C@@H]3C)O[C@@H]2C)C[C@H](O)[C@@H]1O,84.5*,67.2*,81.5*,-23.3,109.4*,65.8*,-3.7%
CCCN1C[C@H](C)[C@H](OC)CN(C)C(=O)c2ccc(NC(=O)CC)cc2OC[C@H]1C,1.8,.,.,.,.,0.4,.
O=c1cc(CN2CCN(Cc3ccccc3)CC2)c2ccc(O)c(O)c2o1,-0.8,7.8,9.3,21.2,28.7,51.7*,-5.1%
COC(=O)C[C@H]1CC[C@@H]2[C@@H](COc3ccc(NC(=O)c4ccccc4OC)cc3C(=O)N2C)O1,4.0,.,.,.,5.1,-10.2,.
C[C@@H]1CN([C@H](C)CO)S(=O)(=O)c2ccc(-c3cccc(C#N)c3)cc2O[C@H]1CN(C)C,.,.,.,.,-13.0,14.4,.
C/C=C/c1ccc(C2[C@@H]3CN(C(=O)Cc4ccccc4)C[C@H]2N3)cc1 (some centres not stated),1.0,.,.,.,-4.6,54.8*!,-2.4%
SMILES,LGR2 inh,MITF TRPM1 inh,LMP1 NFkB inh,Shn3 3UTR inh,PAX8 reporter,EWS-Fli block,DNA binder FP
CCCNC(=O)N1[C@H](C#N)[C@H](c2ccc(C#Cc3ccc(F)cc3)cc2)[C@H]1CO,52.6*,.,.,.,52.2,70.7*,2.7%
c1ccc(-c2cnc(-c3ccccc3)nc2)cc1,55.8*,-17.4,4.5,20.5,.,.,.
CCc1nc(N)nc(N)c1-c1ccc(Cl)cc1,-13.0,33.8,-3.2,72.6,22.1,63.6*,5.6%
CCCNC(=O)Nc1ccc2c(c1)C(=O)N(C)[C@H]1CC[C@H](CC(=O)NC3CCC3)O[C@@H]1CO2,-2.3,.,.,.,-4.5,-2.2,.
CN(C)C(=O)c1ccc(-c2ccccc2[C@@H]2[C@@H](CO)N(C(=O)C3CC3)[C@H]2C#N)cc1,-6.0,.,.,.,.,60.6*,-3.6%
CN(C(=O)COC(=O)c1cc(-c2ccc(Cl)s2)nc2ccccc12)C1CCS(=O)(=O)C1 (configuration not stated),-13.0,-2.5,4.6,0.8,25.9,-17.2,.
COC(=O)C1=C(C)N(C)C(=NCc2ccc(C(F)(F)F)cc2)NC1c1cccc(F)c1 (configuration not stated),10.5,.,.,.,1.9,6.0,.
Cc1c(-c2nc(-c3ccc(C(C)(C)C)cc3)no2)n(C)oc1=O,-7.5,35.8,5.7,.,19.0,55.6*,3.46µM*
c1ccc(-c2nnc(-c3ccccn3)nn2)nc1,-7.1,-28.8,-1.5,-40.5,-135.7,-120.4,.
O=C(Nc1cccc(Cl)c1)N[C@H]1CC[C@@H](CCNC(=O)C2CCOCC2)O[C@H]1CO,-10.1,.,.,.,2.5,-5.3,.
C[C@H]1CN([C@@H](C)CO)S(=O)(=O)c2ccc(-c3cccc(F)c3)cc2O[C@@H]1CN(C)C(=O)C1CC1,2.8,.,.,.,7.4,-8.3,.
